The results in this text go back to PubChem BioAssay (EPA / NIEHS).

Where “and” joins values, the source holds several entries; their conditions need not be identical. Equal entries are not always repeated. Inconclusive results are not listed. Calls of active or inactive are those of the source. How the source made its calls: active means hit-call score of the fitted dose curve at least 0.9, where 1 is the maximum; inconclusive means response in the unintended direction; inactive means score below 0.9.

A short description of the test: TOX21_p53_BLA_p2_viability: Viability Assessment in the Tox21 HCT-116 p53 Agonism Beta-lactamase Assay, Phase 2 (AID 2283591).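 Further: compound exposure lasted 16 h at 37 °C; actives lower the ATP signal meaning cytotoxicity.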 An excerpt: TOX21_p53_BLA_p2 is a cell-based, single-readout assay that uses HCT116, a human intestinal cell line, […] in a 1536-well plate.TOX21_p53_BLA_p2_viability is an assay readout measuring cellular ATP content and detected with CellTiter-Glo Luciferase-coupled ATP quantitation.TOX21_p53_BLA_p2_viability used a type of viability reporter where loss-of-signal activity can be used to understand changes in the cell viability. Furthermore, this assay endpoint can be referred to as a secondary readout, because this assay has produced multiple assay endpoints where this one serves a viability function. To generalize the intended target to other relatable targets, this assay endpoint is annotated to the cell cycle intended target family, where the subfamily is cytotoxicity.
Thawing Method: Place 14 mL of pre-warmed thaw medium into a 15 mL of conical tub. Remove the vial of cells to be thawed from liquid nitrogen and thaw rapidly by placing at 37C in a water bath with gentle agitation for 1-2 minutes. Decontaminate the vial by wiping with 70% ethanol before opening in a biological safety cabinet. Transfer the vial contents drop-wise into 14 mL of thaw medium in a sterile 15-mL conical tub. Centrifuge cells at 900 rpm for 4 minutes and resuspend in thaw medium. Transfer contents to the T75 tissue culture flask containing Thaw Medium and place flask in a humidified 37C/5% CO2 incubator. Switch to growth medium at first passage.Propagation Method: Aspirate medium, rinse once in DPBS, add 0.25% Trypsin/EDTA and swirl to coat the cell evenly. Add an equal volume of Growth Medium to inactivate Trypsin after 2-3 minutes incubation at 37C. Centrifuge cells at 900 rpm for 4 minutes and resuspend in growth medium. Cell should be passage or fed at least twice a week.Assay Protocol: Harvest cells from culture in growth medium and resuspend in assay medium. 2.2 Dispense 4000 cells/5 uL/well into 1536-well black/clear bottom plates using a Multidrop dispenser. After the cells were incubated at 37C for 5 hours, 23 nL of compounds dissolved in DMSO were transferred to the assay plate by a PinTool resulting in a 217-fold dilution. Incubate the plates for 16 hours at 37C, 5% CO2. Add 1 uL of 6X LiveBLAzer FRET B/G (CCF4-AM) Substrate Mixture to each well using a BioRAPTR dispenser and incubate the plates at room temperature for 2 hours. Measure fluorescence intensity at 460 and 530 nm emission and 405 nm excitation by an Envision detector. Data is expressed as the ratio of 460nm/530nm emissions. Add 4 uL of Cell-titer Glo to each well using BioRAPTR and incubate the plates at room temperature for […]. For cell viability readout that measures cytotoxicity, 4 ul/well of CellTiter-Glo reagent was added into the assay plates using a Flying Reagent Dispenser. After 30 min incubation at room temperature, the luminescence intensity in the plates was measured using a ViewLux plate reader.
For the compound `O=S1(=O)OCC2C(CO1)C1(Cl)C(Cl)=C(Cl)C2(Cl)C1(Cl)Cl` (stereo not given), the call was inactive.

On to `CCOC(=O)c1ccccc1C(=O)OCC`, for which the compound was classed as inactive.

On to `CC(C)Nc1ccc(Nc2ccccc2)cc1`, for which the AC50 was 46.1 µM (active) and 45.9 µM (active) and 23 µM (active).

Turning to `C=C(C)C(=O)OCC1CO1` (stereo not given), the call was inactive.

Consider `O=P(OCC(Br)CBr)(OCC(Br)CBr)OCC(Br)CBr` (stereo not given), for which the result was inactive.

Regarding `C=CC(=O)OCC(CC)(COC(=O)C=C)COC(=O)C=C`, the AC50 is 46.1 µM (active) and 95.1 µM (active).

With `ClC1=C(Cl)C2(Cl)C3C(Cl)C(Cl)CC3C1(Cl)C2(Cl)Cl` (stereo not given), the half-maximal activity concentration (AC50) was 50.8 µM (active) and 46 µM (active).

On to `CCCCN(CCCC)N=O`, for which the result was inactive.

With `CCOP(=S)(OCC)SCn1nnc2ccccc2c1=O`, the result was inactive.

For the compound `CC1(C)CN=C(NN=C(/C=C/c2ccc(C(F)(F)F)cc2)/C=C/c2ccc(C(F)(F)F)cc2)NC1`, the AC50 is 14.7 µM (active).

For `CC(C)(C)OOC(C)(C)C`, the outcome was inactive.

With `c1ccc2c(c1)Nc1ccccc1S2`, the compound was classed as inactive.

Take `O=P(Oc1ccccc1)(Oc1ccccc1)Oc1ccccc1`: the compound was called inactive.

On to `CCN(CC)c1ccccc1`, for which the result was inactive.

`c1ccc2c(c1)sc1ccccc12`: the compound was called inactive.

For the compound `O=S(=O)(c1ccc(O)cc1)c1ccc(O)cc1`, the result was inactive.

`CCCCOCCOP(=O)(OCCOCCCC)OCCOCCCC`: the compound was called inactive.

As for `CCOP(=S)(NC(C)C)Oc1ccccc1C(=O)OC(C)C` (stereo not given), the call was inactive.

On to `Cc1cccc(N)c1`, for which the compound was classed as inactive.

Take `O=P1(N(CCCl)CCCl)NCCCO1` (stereo not given): the compound was classed as inactive.

As to `Nc1ccc2ccccc2c1`, the outcome was inactive.

Take `CCCN(CCC)c1c([N+](=O)[O-])cc(C(C)C)cc1[N+](=O)[O-]`: the call was inactive.

`c1cc2c3c(cccc3c1)CC2`: the compound was classed as inactive.

For `CCC(C)(C)c1ccc(O)cc1`, the result was inactive.

As for `[N-]=[N+]=[N-]`, the compound was called inactive.

Regarding `COP(=O)(O)OC`, the outcome was inactive.

In the case of `CC1=C(C(=O)Nc2ccccc2)S(=O)(=O)CCO1`, the call was inactive.

Take `CCCCN(CC)C(=O)SCCC`: the call was inactive.

As for `COC(N)=O`, the outcome was inactive.

Regarding `Cc1ccc2c(c1N)C(=O)c1ccccc1C2=O`, the compound was called inactive.

With `CCOP(=S)(S)OCC`, the compound was classed as inactive.

For `O=C(O)C1C(C(=O)O)C2(Cl)C(Cl)=C(Cl)C1(Cl)C2(Cl)Cl` (stereo not given), the call was inactive.

Regarding `O=c1ssc(Cl)c1Cl`, the result was inactive.

Take `O=NN1CCCC1`: the call was inactive.

Regarding `O=[N+]([O-])c1ccccc1`, the result was inactive.

`CCC1(c2ccccc2)C(=O)N=C(O)NC1=O` (stereo not given): the result was inactive.

Take `Nc1ccc(Cl)cc1`: the compound was classed as inactive.

With `c1nc[nH]n1`, the compound was called inactive.

`O=C(CBr)OCc1ccccc1`: the outcome was inactive.

Take `C/C(=N\NC(=O)Nc1cc(F)cc(F)c1)c1ncccc1C(=O)O`: the compound was called inactive.
